The nature of assay [1]: qHTS Assay for Identification of Small Molecule Agonists for NFkB Signaling Pathway. (AID 624478).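 Also: compounds tested together with TNF alpha at its EC50 of 10 pM; 0% is about no effect.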 In a few lines:
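Compounds were added with 10 pM TNF alpha (EC50 level) to ME-180 NFkB-bla cells in low-serum Opti-MEM and incubated 5 hrs at 37 C. Beta-lactamase FRET read-out used 405 nm excitation and 460 and 530 nm emission.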

Assay [2] in a line: qHTS Assay for Identification of Small Molecule Antagonists for NFkB Signaling Pathway. (AID 624479; calls by dose curve;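 also: pathway stimulated with TNF alpha; potency is read from the fitted curve at half-maximal effect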). A general note: qHTS replaces the single test concentration by a dilution series.
The nature of assay [3]: Cell Proliferation Assay against the HBL1 Cell Line (AID 651646).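 Also: cells exposed to compound for 48 h before reading.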 The following applies: HBL1 DLBCL cells; at 46.1 µM (top of the series). In a few lines: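 After a 48 h incubation of 500 HBL1 cells/well in phenol red-free RPMI plus 5% FBS, relative luciferase units from CellTiter-Glo gave percent activity against DMSO and 9.2 uM bortezomib (final) controls.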
A short description of assay [4]: Cell Proliferation Assay against the TMD8 Cell Line (Caspase readout at 16 hrs) (AID 651712).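 Also: 0% = DMSO and 100% = 9.2 µM bortezomib caspase activation.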 Put shortly: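 16 h, 37 °C, TMD8 (500 cells/well), RPMI/5% FBS no phenol red; Caspase-Glo 3/7, 15 min RT, luminescence; %act: DMSO 0, bortezomib 9.2 uM final 100.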
A short description of assay [5]: Cell Proliferation Assay against the TMD8 Cell Line (Caspase readout at 8 hrs) (AID 651713). Also: potency is read from the fitted curve at half-maximal effect. Put shortly:
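Apoptosis read-out: Caspase-Glo luminescence after 8 h compound exposure of TMD8 lymphoma cells at 37C, 5% CO2. Signals were normalized as percent activity between DMSO and bortezomib (9.2 uM final) controls.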

A short description of assay [6]: Cell Proliferation Assay against the TMD8 Cell Line (AID 651645).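 Also: cells exposed to compound for 48 h before reading.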 The conditions noted are these: TMD8 DLBCL cell line proliferation/viability; at 46.1 µM (top of the series). In a few lines:
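Cell viability of the ABC DLBCL line TMD8 is measured by CellTiter-Glo luminescence following a 48-hour incubation with compound. Percent activity uses DMSO as 100% and 9.2 uM bortezomib (final) as 0%.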

Inconclusive results are not listed. Active and inactive are the calls of the source. Unless noted, calls follow the shape of the dose curve; as a rule, active = well fitted curve in the direction sought with a large enough effect; inconclusive = small, poorly fitted or top-dose-only effect, or another doubt; inactive = no such curve, though single readings can be large; an effect the other way counts as inactive or inconclusive.

As to `CC(=O)SC[C@@H](C)C(=O)N1CCC[C@H]1C(=O)N[C@@H](Cc1ccccc1)C(=O)O`, the compound was classed as inactive in assay [1]. The Potency in assay [2] is 8.41 µM (active). Further, in assay [3], the viability, percent of control was found to be 97.5%. Further, the Potency entry in assay [4] and in assay [5] was “inactive” each time.
In the case of `CC(C)(C)c1cc(C(C)(C)C)c(NC(=O)c2c[nH]c3ccccc3c2=O)cc1O`, the Potency in assay [2] is 23.7 µM (active). Also, the viability, percent of control in assay [3] was 5.33%.
As for `Cc1cn2c(-c3cn[nH]c3)cnc2c(Nc2ccc(C(=O)N3CCNCC3)cc2F)n1`, the compound was classed as inactive in assay [1]. Moreover, in assay [6], the viability (% of control) is 35.7%. Further, the viability, percent of control in assay [3] stood at 85.6%.
`Cn1cncc1[C@@](N)(c1ccc(Cl)cc1)c1ccc2c(c1)c(-c1cccc(Cl)c1)cc(=O)n2C`: in assay [1], the result was inactive. In assay [3], the viability, percent of control came to 1.3%.
With `CC(=O)Nc1sc2c(c1-c1nc3ccccc3s1)CNC2`, the call in assay [1] was inactive. Moreover, in assay [3], the viability, percent of control was determined as 22.5%. The Potency in assay [5] was 33.2 µM (active).

These data come from PubChem BioAssay (NCATS).
